# “And” between values parts separate entries of the source, which are not always exact repeats. Equal values may be shown once. Some compounds were tested as several samples or in several runs, with calls that do not always agree. The source made the active and inactive calls. Rule as the data show it, unless noted: active = inhibition above about 80%; inactive = the rest.
# Experiments:
# [1] = kinase inhibitors against Plasmodium liver-stage infection, cell-based, known kinase inhibitor set, luminescence, hepatoma host viability (AID 624392; call rule not given here;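 also: infected cells incubated roughly two days before readout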); conditions: Plasmodium liver stage in hepatoma cells, luciferase luminescence, concentration not given here; liver cell % of control: measured here: host liver cell viability; parasite % of control: stronger effect = lower value
# [2] = hESC survival regulators, cell-based (AID 493140; call rule not given here;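 also: cells exposed to compounds for four days before counting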); conditions: human embryonic stem cell survival screen; stronger effect = higher value
# [3] = liver-stage malaria parasite growth inhibition, primary screen, cell-based, HepG2, luciferase luminescence, HepG2 viability (AID 624349; in the data active = parasite load remaining mostly below about 12%, no sharp cut-off; inactive = mostly above about 10%;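 also: 100% = mean of DMSO negative control wells on the same plate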); conditions: P. berghei liver stage in HepG2, luciferase luminescence, concentration not given here; parasite load remaining: stronger effect = lower value; viability: measured here: HepG2 viability without parasites
# [4] = viability rescue of complex I mutant cybrids, primary screen, cell-based, galactose medium, ATP luminescence (AID 1645843;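 active = z-score of at least 1.8 in each of two replicates, scored against plate mean and spread of sample wells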;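 also: positive z means more ATP and so rescue of galactose-driven cybrid death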); conditions: complex I mutant cybrid cells, 72 h, stronger effect = higher value
# [5] = target: Mitogen-activated protein kinase 7 (Homo sapiens) (UniProt Q13164); experiment: ERK5 transactivation activators in reporter cells, primary screen, cell-based, HTS (AID 1508626;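 active = luciferase signal above three times the same-plate solvent-only control wells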;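 also: luciferase driven by Gal4-ERK5 fusion binding five Gal4 sites before minimal TATA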); conditions: HeLa Gal4-ERK5 transactivation, 18 h, at 5 µM, stronger effect = higher value
# Mitogen-activated protein kinase 7 (Homo sapiens), sequence (Q13164 whole entry, looked up, the tested form may be a part): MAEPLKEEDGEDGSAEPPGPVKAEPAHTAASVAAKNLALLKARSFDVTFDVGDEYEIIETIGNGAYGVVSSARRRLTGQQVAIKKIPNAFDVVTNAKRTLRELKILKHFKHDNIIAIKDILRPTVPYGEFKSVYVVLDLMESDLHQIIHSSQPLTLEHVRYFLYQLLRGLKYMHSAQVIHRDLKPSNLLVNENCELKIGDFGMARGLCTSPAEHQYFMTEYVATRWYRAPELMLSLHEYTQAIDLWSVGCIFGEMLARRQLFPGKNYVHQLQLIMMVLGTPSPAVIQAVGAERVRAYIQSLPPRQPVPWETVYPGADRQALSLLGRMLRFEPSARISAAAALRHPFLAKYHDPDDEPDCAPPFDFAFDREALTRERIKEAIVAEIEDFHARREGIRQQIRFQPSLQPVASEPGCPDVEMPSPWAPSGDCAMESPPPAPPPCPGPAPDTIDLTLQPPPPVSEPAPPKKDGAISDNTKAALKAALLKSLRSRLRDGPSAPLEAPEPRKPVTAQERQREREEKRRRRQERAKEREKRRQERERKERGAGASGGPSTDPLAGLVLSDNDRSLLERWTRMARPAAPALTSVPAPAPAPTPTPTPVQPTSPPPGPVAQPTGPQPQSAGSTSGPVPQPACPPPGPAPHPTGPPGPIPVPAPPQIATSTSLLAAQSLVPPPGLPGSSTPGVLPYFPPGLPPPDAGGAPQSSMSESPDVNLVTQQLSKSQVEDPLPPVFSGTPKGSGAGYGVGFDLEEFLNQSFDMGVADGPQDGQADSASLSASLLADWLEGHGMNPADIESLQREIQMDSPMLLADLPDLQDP
# [6] = LFS_MB_1R medulloblastoma cell growth inhibition, synergistic combos for chromothripsis tumors, cisplatin or BGB combos (AID 1671452); conditions: LFS_MB_1R medulloblastoma cells, stronger effect = higher value;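 also: cells exposed for 96 hours before readout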
# [7] = CRL2098 osteosarcoma cell growth inhibition, synergistic combos for chromothripsis tumors, BGB or cisplatin IC20 combos (AID 1671454); conditions: CRL2098 osteosarcoma cells, drug combinations, stronger effect = higher value;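 also: cells exposed for 96 h before readout; 0% = vehicle DMSO and 100% = killing by high DMSO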
# [8] = HD-MB03 medulloblastoma cell growth inhibition, synergistic combos for chromothripsis tumors, BGB or cisplatin IC20 combos (AID 1671455; in the data active = inhibition above about 83%;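 also: 0% = vehicle DMSO and 100% = high DMSO as cytotoxic control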); conditions: HD-MB03 medulloblastoma cells, stronger effect = higher value
# [9] = UWB1.289 ovarian carcinoma cell growth inhibition, synergistic combos for chromothripsis tumors, BGB or cisplatin combos (AID 1671456); conditions: UWB1.289 ovarian carcinoma cells, stronger effect = higher value;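 also: cells exposed to compound for four days; 0% = vehicle DMSO and 100% = killing by high DMSO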
# [10] = LFS_MB_2R medulloblastoma cell growth inhibition, synergistic combos for chromothripsis tumors, cisplatin combos (AID 1671457); conditions: LFS_MB_2R medulloblastoma cells, stronger effect = higher value;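 also: cells exposed to compound for four days before readout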
# [11] = UWB1.289_BRCA1 ovarian cancer growth, cell-based, BGB or cisplatin combinations (AID 1671459); conditions: UWB1.289 BRCA1 ovarian carcinoma, drug combinations, stronger effect = higher value
# [12] = human astrocyte viability loss, single and combined drugs, cytotoxicity control for chromothriptic childhood tumor combination screen, cell-based, BGB or cisplatin IC20 combos (AID 1671460); conditions: Human astrocytes, drug combinations, stronger effect = higher value;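 also: cells exposed to compounds for 96 hours before viability readout; 0% = vehicle and 100% = killing control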
# [13] = growth inhibition of CRL1545 osteosarcoma cells, cell-based, cisplatin and BGB IC20 combos (AID 1671464); conditions: stronger effect = higher value;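 also: cells exposed to compound for 96 hours before readout; 0% = vehicle DMSO and 100% = high DMSO killing control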
# [14] = circadian clock period modulators, cell-based, LOPAC library, luminescence reporter (AID 2774; call rule not given here;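 also: values are relative to mean of DMSO wells on each plate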); conditions: circadian reporter cells, at 7 µM, actives lie on both sides
# [15] = test system: Hepatitis C virus NS3 helicase; experiment: HCV NS3 helicase inhibitors, primary screen, biochemical, fluorescence polarization, LOPAC1280 library (AID 687035; in the data active = inhibition above about 37%); conditions: Purified HCV NS3 helicase, Cy5-dT15 ssDNA binding fluorescence polarization; stronger effect = higher value; concentration not given here
# [16] = Cy5 fluorescence quenching or enhancement artefacts, artefact control for HCV NS3 helicase inhibitor project, biochemical, LOPAC1280 (AID 687037; call rule not given here); conditions: Cy5-DNA-NS3h complex fluorescence interference counterscreen
# [17] = phospholipid biosynthesis inhibitors in animal cells, primary screen, cell-based, LOPAC library, screen 4 (AID 1347384; call rule not given here); conditions: phospholipid biosynthesis inhibition screen, at 10 µM
# [18] = inhibitors of Cryptococcus chitosan production, flow cytometry, Cibacron Brilliant Red staining (AID 1347148; call rule not given here;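 also: compound exposure lasted three days at 37 degrees C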); conditions: Cryptococcus neoformans chitosan, stronger effect = lower value; at 10 µM unless noted
# [19] = target: NAD(+) hydrolase SARM1 (Homo sapiens) (UniProt Q6SZW1); experiment: SARM1 TIR NADase inhibitors, cell lysate, NAD-Glo luminescence (AID 1508614;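 active = compound whose remaining NAD level is above about 45 nM, limit read from the data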;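 also: higher remaining NAD means stronger inhibition of SARM1 NADase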); conditions: SAM-TIR HEK293T lysate NADase, at 1 µM, stronger effect = higher value
# NAD(+) hydrolase SARM1 (Homo sapiens), sequence (Q6SZW1 whole entry, looked up): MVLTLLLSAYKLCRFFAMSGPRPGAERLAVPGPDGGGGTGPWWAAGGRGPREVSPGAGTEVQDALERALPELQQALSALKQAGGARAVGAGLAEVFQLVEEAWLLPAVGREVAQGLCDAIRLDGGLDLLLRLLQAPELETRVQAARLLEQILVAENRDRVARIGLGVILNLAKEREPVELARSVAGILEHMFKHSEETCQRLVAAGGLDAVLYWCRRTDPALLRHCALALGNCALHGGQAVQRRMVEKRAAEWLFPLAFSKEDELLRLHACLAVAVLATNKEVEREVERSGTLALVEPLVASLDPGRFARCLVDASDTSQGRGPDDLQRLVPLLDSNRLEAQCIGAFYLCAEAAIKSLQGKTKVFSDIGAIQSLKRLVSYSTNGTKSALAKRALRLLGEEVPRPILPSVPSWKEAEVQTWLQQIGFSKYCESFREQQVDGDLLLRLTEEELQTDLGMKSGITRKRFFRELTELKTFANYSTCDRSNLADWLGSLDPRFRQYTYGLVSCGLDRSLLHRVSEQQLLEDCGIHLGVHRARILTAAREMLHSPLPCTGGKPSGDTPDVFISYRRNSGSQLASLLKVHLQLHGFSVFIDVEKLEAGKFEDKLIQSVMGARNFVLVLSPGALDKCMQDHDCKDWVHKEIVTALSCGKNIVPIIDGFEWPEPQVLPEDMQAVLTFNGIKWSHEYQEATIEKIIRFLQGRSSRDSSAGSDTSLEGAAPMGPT
# [20] = measured here: combination with BGB IC40, at 0.05 µM
# [21] = measured here: combination with cisplatin, at 0.5 µM
# [22] = measured here: combination with cisplatin, at 5 µM
# [23] = measured here: combination with BGB at IC20, at 0.5 µM
# [24] = measured here: combination with cisplatin at IC20, at 0.5 µM
# [25] = measured here: combo with BGB at IC20, at 0.5 µM
# [26] = measured here: combo with cisplatin at IC20, at 0.5 µM
# [27] = measured here: inhibition with BGB combination, at 0.05 µM
# [28] = measured here: inhibition with cisplatin combination, at 0.05 µM
# [29] = BGB combination, concentration series, at 5 µM
# [30] = cisplatin combination, concentration series, at 5 µM
# [31] = measured here: combo with BGB IC20, at 0.5 µM
# [32] = measured here: combo with cisplatin IC20, at 0.5 µM
# [33] = measured here: with BGB IC20 combination, at 0.5 µM
# [34] = measured here: with cisplatin IC20 combination, at 0.5 µM
structure (smiles),measurement,setting,value
OCCn1cc(-c2cnc3nnn(Cc4ccc5ncccc5c4)c3n2)cn1,liver cell % of control,[1],97.5% and 96.9% and 96.4%
same,parasite % of control,[1],74.3% (inactive) and 94.9% (inactive) and 55.7% (inactive)
CN(C)CC(C)(C)CNc1nn2c(-c3ccccc3)nnc2cc1C1CCC1,liver cell % of control,[1],58.5% and 89.5% and 101%
same,parasite % of control,[1],54.4% (inactive) and 60.7% (inactive) and 52.9% (inactive)
CC[C@H](CO)Nc1nc(NCc2ccccc2)c2ncn(C(C)C)c2n1,survival,[2],75.1 (inactive)
same,parasite load remaining,[3],29.6% (inactive)
same,viability,[3],68.3%
O=C(O)CCCc1c[nH]c2ccccc12,z-score,[4],1.11 (inactive)
C[C@H]1[C@H](C)CC[C@]2(C(=O)O)CC[C@]3(C)C(=CC[C@@H]4[C@@]5(C)C[C@@H](O)[C@H](O)[C@@](C)(CO)[C@@H]5CC[C@]43C)[C@H]12,luciferase signal,[5],36 AU (inactive)
COc1ccc(-c2nc(N3CCOCC3)c3sc(CN(C)c4ncc(C(=O)NO)cn4)cc3n2)cn1,inhibition,[6]; at 0.5 µM,93% (active) and 88.4% (active)
same,inhibition,[6]; [20],27.1% and 15.8%
same,inhibition,[6]; [21],91.8% and 93.4%
same,inhibition,[6]; [22],100% and 102%
same,inhibition,[7]; at 0.5 µM,77.2% (inactive) and 40.2% (inactive)
same,inhibition,[7]; [23],83.7% and 62.7%
same,inhibition,[7]; [24],71.6% and 16.5%
same,inhibition,[8]; at 0.5 µM,99.8% (active)
same,inhibition,[8]; [25],99.7%
same,inhibition,[8]; [26],99.9% and 99.8%
same,inhibition,[9]; at 0.5 µM,74.5% (inactive) and 79.8% (inactive)
same,inhibition,[9]; [27],5.77% and 13.7%
same,inhibition,[9]; [28],-4.75% and -1.55%
same,inhibition,[10]; at 0.5 µM,82.2% (active) and 85.4% (active)
same,inhibition,[10]; [21],93.9% and 97.3%
same,inhibition,[10]; [22],110% and 105%
same,inhibition,[11]; [29],118% and 117%
same,inhibition,[11]; at 0.5 µM,79.8% (inactive) and 83.2% (active)
same,inhibition,[11]; [30],127% and 131%
same,inhibition,[12]; at 0.5 µM,101% (active) and 102% (active)
same,inhibition,[12]; [31],103% and 104%
same,inhibition,[12]; [32],100% and 101%
same,inhibition,[13]; at 0.5 µM,88.6% (active) and 47.7% (inactive)
same,inhibition,[13]; [33],89.3% and 57.8%
same,inhibition,[13]; [34],88% and 41.7%
same,inhibition,"[13]; single agent, at 0.05 µM",21.7% and -65.8%
same,inhibition,"[13]; single agent, at 5 µM",99.3% and 99%
O=C(c1cc(Cc2n[nH]c(=O)c3ccccc23)ccc1F)N1CCN(C(=O)C2CC2)CC1,inhibition,[6]; at 0.5 µM,0.5% (inactive) and -18.6% (inactive)
same,inhibition,[6]; [20],4.09% and -28.6%
same,inhibition,[6]; [21],-5.89% and -28.2%
same,inhibition,[6]; [22],10.2% and -13.4%
same,inhibition,[7]; at 0.5 µM,-22.2% (inactive) and -52% (inactive)
same,inhibition,[7]; [23],-38.6% and -22.3%
same,inhibition,[7]; [24],8.08% and -53.7%
same,inhibition,[8]; at 0.5 µM,0.63% (inactive) and 3.05% (inactive)
same,inhibition,[8]; [25],-2.67% and 1.02%
same,inhibition,[8]; [26],5.32% and 12.9%
same,inhibition,[9]; at 0.5 µM,3.95% (inactive) and -1.88% (inactive)
same,inhibition,[9]; [27],-15.9% and -18%
same,inhibition,[9]; [28],-0.831% and -12.7%
same,inhibition,[10]; at 0.5 µM,-13.1% (inactive) and -23.1% (inactive)
same,inhibition,[10]; [21],-6.19% and -20.5%
same,inhibition,[10]; [22],-14.1% and -19.5%
same,inhibition,[11]; [29],15.2% and -17.7%
same,inhibition,[11]; at 0.5 µM,3.2% (inactive) and -8.35% (inactive)
same,inhibition,[11]; [30],8.98% and -4%
same,inhibition,[12]; at 0.5 µM,4.09% (inactive) and -6.96% (inactive)
same,inhibition,[12]; [31],0.597% and -11.9%
same,inhibition,[12]; [32],7.1% and 3.7%
same,inhibition,[13]; at 0.5 µM,11% (inactive) and 18.2% (inactive)
same,inhibition,[13]; [33],2.64% and 8.45%
same,inhibition,[13]; [34],15.2% and 23.1%
same,inhibition,"[13]; single agent, at 0.05 µM",8.77% and 29.2%
same,inhibition,"[13]; single agent, at 5 µM",44.7% and 52.9%
O=c1c(O)c(-c2cc(O)c(O)c(O)c2)oc2cc(O)cc(O)c12,period change,[14],-0.075 h (inactive)
same,survival,[2],2.42 (inactive)
same,parasite load remaining,[3],81.9% (inactive) and 74.4% (inactive)
same,viability,[3],106% and 74.8%
same,inhibition,[15],8% (inactive)
same,fluorescence ratio (interference),[16],1 (inactive)
same,outcome,[17],inactive
same,z-score,[4],-1.22 (inactive)
Cc1cccc(-c2[nH]c(C(C)(C)C)nc2-c2ccc3c(c2)OCO3)n1,parasite load remaining,[3],33.2% (inactive)
same,viability,[3],61.8%
Cc1ccc2c(c1)C(=O)[C@]1(O)CCN(c3ccccc3)C1=N2,fold fluorescence,[18],7.57 [at 171 µM] (inactive)
Cc1cccc(-c2[nH]c(C(C)(C)C)nc2-c2ccc3nccnc3c2)n1,inhibition,[15],-3% (inactive)
same,fluorescence ratio (interference),[16],1 (inactive)
same,outcome,[17],inactive
same,z-score,[4],-1.01 (inactive)
CC#CCn1c(N2CCC[C@@H](N)C2)nc2c1c(=O)n(Cc1nc(C)c3ccccc3n1)c(=O)n2C,remaining NAD,[19],10 nM (inactive)

# Reference: PubChem BioAssay
